A short description of experiment [1]: stimulators of nuclear beta-catenin in C2C12, primary screen, imaging, WNT3A-conditioned medium, mouse C2C12, NPC library (AID 1117326; in the data active = nuclear beta-catenin stimulation mostly above about 4.2%, no sharp cut-off; inactive = mostly below about 10%). The conditions noted are these: stronger effect = higher value.
Experiment [2] can be described thus: stimulators of insulin release from INS-1E, primary screen, cell-based, 5 mM glucose, NPC library (AID 1117329). The conditions noted are these: rat INS-1E insulin secretion, at 10 µM, stronger effect = higher value.
Experiment [3] in a line: growth inhibition of GSK3B-pretreated HCT116 cells – cell-based, CellTiter-Glo, 0.2 to 20 µM (AID 1117336;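 active = compounds lowering colon cancer cell viability after pretreatment blocking the GSK3B kinase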). The conditions noted are these: HCT116 viability after GSK3B inhibitor, at 20 µM, stronger effect = higher value.
The nature of experiment [4]: glucagon-like peptide 1 release enhancers, primary assay, NCI-H716 cell line, NPC library (AID 1117341;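 active = compound raises GLP1 secretion from the human gut endocrine cells, with no numeric limit stated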). The conditions noted are these: NCI-H716 cells, at 10 µM, stronger effect = higher value.
Experiment [5] can be described thus: HCT116 colon cancer cell growth inhibition, primary screen, CellTiter-Glo luminescence, NPC library (AID 1117342;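 active = compounds that lower survival of HCT116 colon cancer cells in the luminescence readout, no numeric limit stated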). The conditions noted are these: at 20 µM (top of the series).
Experiment [6] in a line: CellTiter-Glo luminescent readout of SW480 viability loss, NPC library primary (AID 1117343;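 active = compounds that lower viability of the colon cancer cells in the luminescence readout, with no numeric limit stated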). The conditions noted are these: CellTiter-Glo luminescence; at 20 µM (top of the series) unless noted.
The nature of experiment [7]: decreased DLD-1 cellular survival, CellTiter-Glo luminescent readout, NPC compound collection, primary HTS (AID 1117346;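 active = compounds that lower survival of DLD-1 colon cancer cells in the luminescence readout, no cutoff given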). The conditions noted are these: DLD-1 viability, CellTiter-Glo luminescence; at 20 µM (top of the series).
Experiment [8] is described as follows: inhibition of endothelial tube formation, primary screen, imaging, VEGF stimulated, CD31 staining, tube area, NPC library (AID 1117340;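 active = compound that reduces growth-factor-driven endothelial tube area in a mixed cell culture, no cutoff stated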). The conditions noted are these: VEGF-stimulated ADSC/ECFC co-culture, at 10 µM, stronger effect = higher value.
In experiment [9] the target is Mitogen-activated protein kinase 7 (Homo sapiens) (UniProt Q13164). In words: ERK5 transactivation activators in reporter cells, primary screen, cell-based, HTS (AID 1508626;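 active = luciferase signal above three times the same-plate solvent-only control wells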;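 note: luciferase driven by Gal4-ERK5 fusion binding five Gal4 sites before minimal TATA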). The conditions noted are these: HeLa Gal4-ERK5 transactivation, 18 h, at 5 µM, stronger effect = higher value.
Experiment [10] is described as follows: LFS_MB_P medulloblastoma growth inhibition, cell-based, chromothripsis tumors, cisplatin or BGB combos (AID 1671449; in the data active = inhibition above about 80%;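 note: cells exposed for 96 hours; 0% = vehicle DMSO and 100% = killing by high DMSO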). The conditions noted are these: LFS_MB_P medulloblastoma cells.
The nature of experiment [11]: HDN33 neuroblastoma growth inhibition, cell-based, chromothripsis tumors, cisplatin or BGB combos (AID 1671450; in the data active = inhibition above about 80%;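 note: cells exposed to compound for four days; 0% = vehicle DMSO and 100% = cell killing by high DMSO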). The conditions noted are these: HDN33 neuroblastoma cells, stronger effect = higher value.
A short description of experiment [12]: ICB984 medulloblastoma cell growth inhibition, synergistic combos for chromothripsis tumors, cisplatin or BGB combos (AID 1671451; call rule not given here;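 note: cells exposed for 96 hours before readout; 0% = vehicle DMSO and 100% = killing by high DMSO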). The conditions noted are these: ICB984 medulloblastoma cells, drug combinations, stronger effect = higher value.
The nature of experiment [13]: HTB85 osteosarcoma cell growth inhibition, synergistic combos for chromothripsis tumors, BGB or cisplatin IC20 combos (AID 1671453; in the data active = inhibition above about 80%;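 note: cells exposed for 96 hours before readout; 0% = vehicle DMSO and 100% = high DMSO killing control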). The conditions noted are these: HTB85 osteosarcoma cells, drug combinations, stronger effect = higher value.

Active and inactive are the calls of the source.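 Rule for the calls, unless noted: active = compound raises insulin release from rat beta cells at 5 mM glucose, no numeric limit stated; inactive = the rest.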

Mitogen-activated protein kinase 7 (Homo sapiens), sequence (Q13164 whole entry, looked up, the tested form may be a part): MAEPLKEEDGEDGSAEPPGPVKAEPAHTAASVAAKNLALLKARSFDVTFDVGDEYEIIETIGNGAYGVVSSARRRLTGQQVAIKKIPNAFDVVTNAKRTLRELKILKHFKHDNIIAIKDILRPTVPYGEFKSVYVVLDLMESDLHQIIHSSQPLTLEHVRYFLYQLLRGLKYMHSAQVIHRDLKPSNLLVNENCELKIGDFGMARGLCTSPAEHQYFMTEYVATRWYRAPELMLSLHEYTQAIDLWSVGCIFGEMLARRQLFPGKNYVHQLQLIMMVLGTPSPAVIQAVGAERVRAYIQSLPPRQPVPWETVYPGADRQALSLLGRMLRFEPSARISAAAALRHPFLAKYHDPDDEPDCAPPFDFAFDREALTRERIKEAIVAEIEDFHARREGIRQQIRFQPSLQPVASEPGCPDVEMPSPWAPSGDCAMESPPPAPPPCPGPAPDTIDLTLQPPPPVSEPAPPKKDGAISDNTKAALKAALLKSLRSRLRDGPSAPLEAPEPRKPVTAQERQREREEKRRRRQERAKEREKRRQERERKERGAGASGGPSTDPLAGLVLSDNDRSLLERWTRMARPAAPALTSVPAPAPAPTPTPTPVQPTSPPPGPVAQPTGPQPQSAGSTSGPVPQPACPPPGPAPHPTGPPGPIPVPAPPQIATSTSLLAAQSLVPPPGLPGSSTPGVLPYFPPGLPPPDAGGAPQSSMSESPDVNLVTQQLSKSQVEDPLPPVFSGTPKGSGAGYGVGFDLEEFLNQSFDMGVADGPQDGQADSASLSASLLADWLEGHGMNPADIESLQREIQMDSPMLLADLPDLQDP

With `CC(C)Cn1cnc2c1c(=O)n(C)c(=O)n2C`, the nuclear beta-catenin stimulation in experiment [1] (at 10 µM) was 1.9% (inactive); in experiment [1] (stimulation, at 2 µM), -1.3%. The insulin secretion stimulation in experiment [2] was 1.65% (inactive). Besides, the viability decrease in [3] was 0% (inactive). In experiment [4], the GLP1 secretion stimulation was 3.4% (inactive). The inhibition of viability in experiment [5] is 31.9% (inactive). The viability decrease (inhibition) was -1.5% (inactive) in experiment [6] and 11.3% (inactive) in [7].

On to `Cc1c(C)n(CCN(C)C)c2ccc(C(=O)OCCN(C)C)cc12`, for which the nuclear beta-catenin stimulation was 1.1% (inactive) in experiment [1] (at 10 µM) and 14.1% in experiment [1] (stimulation, at 2 µM). For the same molecule, the insulin secretion stimulation in experiment [2] was 0.4% (inactive). Moreover, in experiment [3], the viability decrease was 41.2% (inactive). Besides, the inhibition of viability in [5] was 27.7% (inactive). For the same molecule, the viability decrease (inhibition) in experiment [6] was 71.7% (active); in [7] it was 0.9% (inactive).

Consider `COC(=O)CCCCC(CCSS/C(CCO)=C(\C)N(C=O)Cc1cnc(C)nc1N)SC(C)=O` (centres undefined), for which the nuclear beta-catenin stimulation in [1] (at 10 µM) was 1% (inactive); in experiment [1] (stimulation, at 2 µM) it was -1%. Also, the insulin secretion stimulation in experiment [2] was 0.75% (inactive). Also, the GLP1 secretion stimulation in experiment [4] is 0.4% (inactive).

On to `CC(C)=CCC[C@@](C)(O)[C@H]1CC=C(C)CC1`, for which the nuclear beta-catenin stimulation was 1.8% (inactive) in [1] (at 10 µM) and 4% in experiment [1] (stimulation, at 2 µM). Further, in experiment [2], the insulin secretion stimulation is 3.6% (inactive). In addition, the viability decrease in experiment [3] was -34.3% (inactive). Besides, the tube area decrease in experiment [8] was 5% (inactive). The GLP1 secretion stimulation in [4] is 2.7% (inactive). Besides, the inhibition of viability in experiment [5] was -4.77% (inactive). Besides, the viability decrease (inhibition) in [6] was -13% (inactive); in experiment [7], -9.9% (inactive). Moreover, in [9], the luciferase signal is 32 AU (inactive).

With `Cc1ccc2nc(N)[nH]c(=O)c2c1Sc1ccncc1`, the nuclear beta-catenin stimulation in [1] (at 10 µM) is 63.4% (active); in experiment [1] (stimulation, at 2 µM), 61.7%. Besides, the insulin secretion stimulation in experiment [2] was 1.1% (inactive). Also, the viability decrease in [3] is 94.2% (active). Further, the tube area decrease in [8] was 50.9% (active). In experiment [4], the GLP1 secretion stimulation was 1.3% (inactive). Moreover, in experiment [5], the inhibition of viability is 81.5% (active). The viability decrease (inhibition) in experiment [6] is 78.8% (active); in [7] it was 42.1% (inactive). Also, the inhibition in experiment [10] (at 0.5 µM, stronger effect = higher value) was 15.7% (inactive); in [10] (measured here: combination with BGB IC20, at 0.005 µM) it was -4.28%; in experiment [10] (measured here: combination with BGB IC40, at 0.005 µM), -17.9%; in [10] (measured here: combination with BGB IC40, at 0.05 µM) it was -6.64%; in experiment [10] (measured here: combination with cisplatin, at 0.5 µM, stronger effect = higher value), 12.2%; in experiment [10] (measured here: combination with cisplatin, at 5 µM, stronger effect = higher value) it was -5.06%. Also, the inhibition in experiment [11] (BGB combo, at 5 µM) is 21.4%; in experiment [11] (at 0.5 µM) it was -26.6% (inactive); in experiment [11] (cisplatin combo, at 5 µM), 28.1%; in [11] (measured here: with BGB IC20 combination, at 0.5 µM), -32.4%; in experiment [11] (measured here: with cisplatin IC20 combination, at 0.5 µM), -14.7%; in experiment [11] (single agent, at 5 µM), 43.4%. Further, the inhibition was -27.9% in [12] (BGB IC20 combo, at 0.005 µM); -29.4% in experiment [12] (BGB IC40 combo, at 0.005 µM); -15.3% in experiment [12] (BGB IC40 combo, at 0.05 µM); -23.3% (inactive) in experiment [12] (at 0.5 µM); -21.2% in [12] (cisplatin combo, at 0.05 µM); -25.7% in experiment [12] (cisplatin combo, at 0.5 µM). Besides, the inhibition was -19.8% in experiment [12] (cisplatin combo, at 5 µM); -37.5% in [12] (measured here: 5 uM single agent, at 5 µM); -33.1% (inactive) in experiment [13] (at 0.5 µM); -36.1% in experiment [13] (measured here: with BGB IC20, at 0.5 µM); 7.13% in experiment [13] (measured here: with BGB IC20, at 5 µM); -25.9% in [13] (measured here: with cisplatin IC20, at 0.5 µM). Besides, the inhibition in [13] (measured here: with cisplatin IC20, at 5 µM) was found to be 0.276%; in experiment [13] (single agent, at 5 µM), 0.242%.
